A selection: hits, their analogues and other compounds. The true share with any hit is near 7.7%.
HCMV inh: inhibitors of human cytomegalovirus; AID 1259415; activity change, negative = inhibition, % at 57.5 µM; HFF cells, HCMV-luciferase reporter, 72 h; active compounds read low; actives 4.5% (n = 410,000); in the data active means activity change below about -60%; inconclusive means no clear call, values can overlap the other calls; inactive means above about -39%
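Steps: HFFs plated, 16 h 37C; compounds added; HCMV-luciferase added to MOI 1 PFU/cell; 72 h 37C; OneGlo reagent, 5 min room temperature; luminescence read, normalized to controls.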
RE007 growth inh: less growth of the S. pombe RE007 Vpr strain; AID 651644; Potency, µM (highest dose often 92.2 µM), for the others: at the highest dose activity change, negative = less growth, most hits filed as inhibitors; actives 0.21% (n = 360,000); S. pombe RE007 Vpr strain, BacTiter-Glo ATP luminescence, 24 h; active means well fitted falling curve with a large enough effect; inconclusive means small, poorly fitted or top-dose-only effect; inactive means no such curve, though single readings can be large or run the other way; further: potency means the concentration at half of the fitted maximal effect; nearly all actives have a fitted effect of over 50% in size
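Fission yeast RE007 carrying one integrated HIV-1 vpr copy, seeded at OD 0.01 in PMG+AL medium with 23 nL pinned compound. Grown 24 h at 30 degrees; viability read by BacTiter-Glo luminescence after 5 min.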
Sm TGR inh: blocks Schistosoma mansoni thioredoxin glutathione reductase. Potency, µM (series often up to 114 µM), for the others: top-dose activity change, negative = inhibition, actives largely listed as inhibitors. actives 3% (n = 360,000). Q962Y6. purified TGR, DTNB reduction, TNB absorbance 405 nm; further: potency means the concentration at half of the fitted maximal effect; nearly all actives have a fitted effect of over 60% in size
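Kinetic colorimetric format: TGR-catalysed, NADPH-driven DTNB reduction monitored via TNB absorbance. Enzyme dispensed at 20 nM; compound exposure 15 min at room temperature before reaction start.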
Tb PYK inh: blocks Trypanosoma brucei pyruvate kinase. TbPYK enzyme, Kinase-Glo Plus ATP luminescence, 45 min. Potency, µM (top dose mostly 76.8 µM), inactives show at the highest dose activity, negative = inhibition, usual class: inhibitors. actives 0.12% (n = 410,000); further: potency means the concentration at half of the fitted maximal effect; nearly all actives have a fitted effect of over 50% in size
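Readout: single end-point luminescence (Kinase-Glo Plus, 10 min). Reaction conditions were TbPYK/substrate plus 130 uM ADP, 45 min at RT, pH 7.2 TEA buffer. No-enzyme wells served as controls, and data were normalized before concentration-response fitting.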
FMDV antiviral: antivirals against foot and mouth disease virus. FMDV antiviral cell-based qHTS. Potency, µM (titrated, usually from 57.9 µM), for inactives: top-dose activity change, negative = inhibition, actives largely listed as inhibitors. actives 1.2% (n = 410,000); calls by dose curve; tested in HEK293T cells; further: read-out not given here; potency means the concentration at half of the fitted maximal effect; nearly all actives have a fitted effect of over 45% in size
Giardia FBPA inh: Giardia lamblia aldolase inhibition; A8B2U2; purified Giardia FBPA; Potency, µM (doses to about 59.6 µM), without a hit: at the highest dose activity, negative = inhibition, usual class: inhibitors; actives 0.71% (n = 290,000); further: potency means the concentration at half of the fitted maximal effect; nearly all actives have a fitted effect of over 55% in size
Target sequence (A8B2U2 whole entry, looked up): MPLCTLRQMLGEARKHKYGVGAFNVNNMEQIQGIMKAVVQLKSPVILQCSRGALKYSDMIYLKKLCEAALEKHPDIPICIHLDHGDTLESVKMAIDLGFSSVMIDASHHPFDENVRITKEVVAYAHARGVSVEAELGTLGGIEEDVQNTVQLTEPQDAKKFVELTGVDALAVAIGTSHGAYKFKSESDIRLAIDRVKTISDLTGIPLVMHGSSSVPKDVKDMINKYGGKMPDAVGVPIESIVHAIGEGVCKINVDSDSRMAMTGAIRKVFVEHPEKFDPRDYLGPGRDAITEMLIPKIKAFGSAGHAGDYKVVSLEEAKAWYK
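Giardia FBPA (40 nM reagent) was preincubated 10 min at RT with compound (up to 57.5 uM final), then substrate plus GAPDH/TPI/NAD/arsenate coupling system with diaphorase/resazurin was added; resorufin fluorescence (525/598 nm) was read after 20 min.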
Active calls of the source: *; ? = inconclusive; . = no result given; [ ] = dose if it differs, or a comment. Unless noted, the call rests on the fitted dose curve; in most records, active means well fitted curve in the direction sought with a large enough effect; inconclusive means small, poorly fitted or top-dose-only effect, or another doubt; inactive means no such curve, though single readings can be large; an effect the other way counts as inactive or inconclusive. On the % scale 0 is the no-effect control and ±100 the full control effect.

SMILES	HCMV inh	RE007 growth inh	Sm TGR inh	Tb PYK inh	FMDV antiviral	Giardia FBPA inh
COc1cccc(NC(=O)CSc2nc(O)c(C/C=C/c3ccccc3)c(=O)[nH]2)c1	22.9	.	-16.9%	0.5%	19.1%	.
CCOC(=O)CC(S(=O)(=O)c1ccccc1)S(=O)(=O)c1ccccc1	-20.3	2µM*	.	-4.7%	?	.
C[C@]12CC[C@H]3C(CCC4(O)CC(O)CC[C@]34C=O)C1=CC[C@H]2c1ccc(=O)oc1 (stereo partly specified)	-98.6*	0.9%	-0.5%	6.7%	-6.1%	-2.6%
CO[C@H]1C=C2CCN(C)[C@H]2C2c3cc4c(cc3C(=O)O[C@@H]21)OCO4 (stereo partly specified)	-63.3*	1.0%[18.4 µM]	-16.6%	5.6%	12.4%	.
Cc1cccc2c1NC1(CCCC1)CC2C (stereo unspecified)	-63.0*	2.0%	?	1.5%	-23.9%	-23.8%
COc1ccc(C(O)(CCN2CCCCC2)C2CCCCC2)cc1 (stereo unspecified)	?	-31.7%	1.41µM*	-0.7%	-13.5%	-2.2%
C[C@H](CO)N1C[C@H](C)[C@@H](CN(C)C(=O)c2ccncc2)OCc2cn(nn2)CCCC1=O	22.0	.	.	.	.	.
CCOC(=O)N=S(N)(=O)c1ccccc1 (stereo unspecified)	-7.4	-14.7%	-6.1%	6.7%	-7.1%	-12.8%
CCOc1cc(/C=C2\COc3ccccc3C2=O)ccc1OCC(=O)N(C)C	46.9	-4.9%	?	-3.7%	28.2µM*	6.1%
CC(C)[C@H](CO)Nc1nc(NCc2ccc(S(N)(=O)=O)cc2)c2ncn(C(C)C)c2n1	-96.0*	-5.7%	4.4%	0.7%	-28.6%	-27.5%
CCN1C(C(=O)c2ccccc2)=C(OC(=O)c2ccc(Cl)cc2)c2ccccc2S1(=O)=O	-77.1*	.	-1.3%	-5.3%	-1.9%	.
O=C(Nc1cccc(Cl)c1)N1CCN2C(=O)c3ccccc3C12c1ccccc1 (stereo unspecified)	26.1	-3.1%	3.4%	-25.0%	?	-8.8%
O=[N+]([O-])c1ccc(Oc2ccc(S(=O)(=O)N3CCOCC3)cc2)cc1	?	4.0%	-3.4%	0.4%	-18.9%	-1.7%
N#C/C(=C\c1cc(Cl)c(OCc2ccc(Cl)cc2)c(Cl)c1)C(N)=O	.	.	0.5%	.	.	0.3%
Oc1cccc(N2CCN(c3cccc(O)c3)CC2)c1	69.0	.	.	.	.	.
Cc1ccc2nc(COc3ccccc3NC(=O)COc3ccccc3Cl)cc(=O)n2c1	18.9	.	0.7%	-5.0%	-8.6%	.
COc1ccc(N(CC(=O)NCc2ccccc2Cl)S(=O)(=O)c2c(C)noc2C)cc1	-33.7	0.7%	0.2%	0.0%	?	7.8%
C[C@@H]1NS(=O)(=O)c2ccc(F)cc2O[C@@H]1c1ccccc1	26.9	.	.	.	.	.
CCCCOC(=O)C1[C@H]2C(=O)N(Cc3cccs3)C[C@]23C=C[C@H]1O3 (stereo partly specified)	-6.4	0.4%	-8.3%[11.4 µM]	-0.8%	-1.2%	1.1%
CSc1nsc(SCc2cnc(C)nc2N)n1	-7.6	116.2%	39.8µM*	-12.3%	-11.1%	-15.6%
COC1(OC)N=C(N)C2(C#N)C(c3ccccc3)NC(C)=CC12C#N (stereo unspecified)	-2.4	18.1%	-2.1%	-12.0%	-2.9%	-26.7%
CCOC(=O)Nc1c(C)n(C)n(-c2ccccc2)c1=O	18.2	-7.3%	-30.4%	10.3%	-19.1%	0.0%
Cc1ccc(-n2nc3c(N4CCC(C(=O)N5CCC(C(N)=O)CC5)CC4)nnc(C)c3c2C)cc1	-61.4*	1.8%	-7.1%	-3.2%	-23.9%	-9.1%
CCNc1ncc2nc(-c3cccc(C#N)c3)c(=O)n(C)c2n1	.	.	.	5.0%	37.1%	0.4%
O=C1CC(Nc2ccc(N3CCOCC3)cc2)C(=O)N1c1cccc(C(F)(F)F)c1 (stereo unspecified)	.	-2.6%	28.2µM*	-9.3%	-15.1%	-26.3%

Screening data (PubChem)
